High-throughput results from PubChem.
Bcl-B Bim block: inhibitors of Bim-Bcl-B binding, primary screen, biochemical, multiplexed, human Bcl-2 family; Bcl-2-like protein 10 (Homo sapiens), Q9HD36; bead-based flow cytometry, Bim peptide-Bcl-B binding; inhibition, % at 10 µM; 190,000 compounds, 0.073% hits; AID 951, 2007
Bim-Bcl-XL: inhibitors of Bim-Bcl-XL binding, primary screen, biochemical, multiplexed, bead flow cytometry, human Bcl-XL; inhibition, % at 10 µM; 190,000 compounds, 0.04% hits; Bcl-2-like protein 1 (Homo sapiens), Q07817; Bim peptide-Bcl-XL binding, fluorescence
Target sequence (Q07817 whole entry, looked up): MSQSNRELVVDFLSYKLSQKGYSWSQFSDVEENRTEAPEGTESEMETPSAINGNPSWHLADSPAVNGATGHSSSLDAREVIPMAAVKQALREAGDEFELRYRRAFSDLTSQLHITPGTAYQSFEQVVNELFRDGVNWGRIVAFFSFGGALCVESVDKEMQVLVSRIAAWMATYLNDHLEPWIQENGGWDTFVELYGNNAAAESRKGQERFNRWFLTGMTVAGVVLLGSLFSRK
BCLXL inh: inhibitors of human Bcl-xL, primary screen, biochemical, fluorescence polarization, HTS | AID 2129, 2009 | 320,000 compounds, 0.7% hits | Bcl-2-like protein 1 (Homo sapiens), Q07817 | GST-Bcl-xL / FITC-Bim BH3 peptide fluorescence polarization | inhibition, % at 10.9 µM;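 active = inhibition above the mean of all tested compounds plus 3 SD, cutoff set per campaign, cut at about 30% in these data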;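 also: inhibitors lower millipolarization by displacing the labeled peptide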
Bim-Bfl-1: inhibitors of Bim binding to Bfl-1, primary screen, biochemical, multiplexed, bead-based flow cytometry. 190,000 compounds, 0.12% hits. inhibition, % at 10 µM. Bim-Bfl-1 binding inhibition
Target sequence (Q16548 whole entry, looked up): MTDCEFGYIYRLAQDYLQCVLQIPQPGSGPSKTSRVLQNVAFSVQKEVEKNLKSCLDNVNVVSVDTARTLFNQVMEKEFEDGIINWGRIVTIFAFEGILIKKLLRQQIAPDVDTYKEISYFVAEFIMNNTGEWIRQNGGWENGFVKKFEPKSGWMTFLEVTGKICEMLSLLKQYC
Bcl-W Bim block: inhibitors of Bim binding to Bcl-W, primary screen, biochemical, multiplexed, bead-based flow cytometry; Bcl-2-like protein 2 (Homo sapiens), Q92843; Bim peptide-Bcl-W binding; inhibition, % at 10 µM; 190,000 compounds, 0.02% hits; AID 952, 2007;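 also: higher means less fluorescent Bim peptide bound to Bcl-W beads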
Bcl-2 Bim block: inhibitors of Bim-Bcl-2 binding, primary screen, biochemical, multiplexed, human Bcl-2 family; Apoptosis regulator Bcl-2 (Homo sapiens), P10415; inhibition, % at 10 µM; 190,000 compounds, 0.06% hits; Bead-based flow cytometry, Bim peptide-Bcl-2 binding; AID 950, 2007; in the data active = inhibition above about 40%
Each line names hits and unclear results; the compound was inactive in the other large screens. In the library only some 0.81% were active in any assay of this set; here they are far more common. Rule as the data show it, unless noted: active = inhibition above about 40%.

O=C(O)c1ccc(-n2c(O)c(/C=C3\C=Nc4ccccc43)c(=O)[nH]c2=O)cc1	none (no result: Bcl-B Bim block, Bim-Bcl-XL, Bim-Bfl-1, Bcl-W Bim block, Bcl-2 Bim block)
Cc1ccc(S(=O)(=O)NCCC(=O)Nc2ccc(Cl)cc2C(=O)c2ccccc2)cc1	none
COCCOC(=O)c1c(N)n(Cc2ccccc2)c2nc3ccccc3nc12	none
CC(C)[N+](C)(CCC(C(N)=O)(c1ccccc1)c1ccccc1)C(C)C	none
CC(C)Cc1nnc(NC(=O)CCC(=O)N2CCC3(CC2)OCCO3)s1	none (no result: Bcl-B Bim block, Bim-Bcl-XL, Bim-Bfl-1, Bcl-W Bim block, Bcl-2 Bim block)
CCC1C=CC=CC[C@H](C)[C@@H](O)[C@](C)(O)C(=O)[C@@H](C)[C@H](O)[C@@H](C)C(=O)[C@H](C)[C@@H](O)[C@H](C)C=CC(=O)OC2[C@@H](C)C(CC1)OC1(CC[C@@H](C)C(C[C@H](C)O)O1)[C@@H]2C (stereo partly drawn)	none (no result: Bcl-B Bim block, Bim-Bcl-XL, Bim-Bfl-1, Bcl-W Bim block, Bcl-2 Bim block)
Cc1ccc2c(c1N)C(=O)c1ccccc1C2=O	BCLXL inh 47 (no result: Bcl-B Bim block, Bim-Bcl-XL, Bim-Bfl-1, Bcl-W Bim block, Bcl-2 Bim block)
N#CCC(=O)NN1Cc2ccccc2C1=N	BCLXL inh 75
O=C(O)c1cccc2c1NC(C(=O)O)C1CC(Sc3ccccc3[N+](=O)[O-])C(Cl)C21 (stereo not drawn)	BCLXL inh 62
COC(=O)C1=C(c2ccccc2)C[C@@H]2CC[C@H]1N2C(=O)N1CCCC1	none (no result: Bcl-B Bim block, Bim-Bcl-XL, Bim-Bfl-1, Bcl-W Bim block, Bcl-2 Bim block)
CCCCCCNc1nc(OC)nc(N2CC3CC(C2)c2cccc(=O)n2C3)n1 (stereo not drawn)	none
Cc1ccc2c(c1)C1CN(C)CCC1N2C(=O)Nc1cccc(Cl)c1 (stereo not drawn)	Bcl-2 Bim block 85 (no result: Bcl-B Bim block, Bim-Bfl-1)
O=C1NC(=O)N(c2ccccc2F)C(=O)/C1=C/c1ccc(Sc2nc3ccccc3[nH]2)o1	BCLXL inh 54
COc1ccc(/C=C2/C(=O)NC(=S)N(C3CC3)C2=O)cc1CN1C(=O)c2ccccc2C1=O	none
O=C(N/N=C1/CN2CCC1CC2)c1cccc(O)c1	none
Cc1ccc(S(=O)(=O)N2CCN(C(=O)COC(=O)Cc3ccccc3)CC2)c(C)c1	none (no result: Bcl-B Bim block, Bim-Bcl-XL, Bim-Bfl-1, Bcl-W Bim block, Bcl-2 Bim block)
NC1=NC(=O)C(c2ccccc2)O1 (stereo not drawn)	none (no result: BCLXL inh)
Nc1c(C(=O)NCc2ccco2)c2nc3ccccc3nc2n1Cc1ccccc1	none
Cn1c(O)c(C=NCCN2CCOCC2)c(=O)n(C)c1=S	none (no result: Bcl-B Bim block, Bim-Bcl-XL, Bim-Bfl-1, Bcl-W Bim block, Bcl-2 Bim block)
CCN1/C(=C\C=C\C2=[N+](CC)c3ccccc3C2(C)C)C(C)(C)c2ccccc21	BCLXL inh active
O=c1[nH]c2ccccc2n1CCCN1CCC(n2c(=O)[nH]c3cc(Cl)ccc32)CC1	BCLXL inh 37
N=C1c2ccccc2CN1NC(=O)c1ccc(F)cc1	none
O=c1[nH]c(=O)n(-c2cccc(F)c2)c(O)c1/C=C1\C=Nc2ccccc21	BCLXL inh 160 (no result: Bcl-B Bim block, Bim-Bcl-XL, Bim-Bfl-1, Bcl-W Bim block, Bcl-2 Bim block)
N[C@@H](CCl)C(=O)O	none (no result: Bcl-B Bim block, Bim-Bcl-XL, Bim-Bfl-1, Bcl-W Bim block, Bcl-2 Bim block)
CCOC(=O)c1c(N)n(Cc2ccco2)c2nc3ccccc3nc12	BCLXL inh 43
Nc1c2c(nc3ccccc13)CCN(Cc1ccccc1)C2	BCLXL inh 167 (no result: Bcl-B Bim block, Bim-Bcl-XL, Bim-Bfl-1, Bcl-W Bim block, Bcl-2 Bim block)
NC(Cc1cc(O)c(O)cc1O)C(=O)O (stereo not drawn)	BCLXL inh 67 (no result: Bcl-B Bim block, Bim-Bcl-XL, Bim-Bfl-1, Bcl-W Bim block, Bcl-2 Bim block)
O=c1cccc2n1CC1CC2CN(S(=O)(=O)c2cc(Cl)ccc2Cl)C1 (stereo not drawn)	none (no result: Bcl-B Bim block, Bim-Bcl-XL, Bim-Bfl-1, Bcl-W Bim block, Bcl-2 Bim block)
Nc1cc2nc3ccccc3nc2cc1N	BCLXL inh 96 (no result: Bcl-B Bim block, Bim-Bcl-XL, Bim-Bfl-1, Bcl-W Bim block, Bcl-2 Bim block)
CN1Cc2c(c(C#N)c(N)n(C)c2=S)CC1(C)C	BCLXL inh 94
COCC(C)OC(=O)c1c(N)n(Cc2ccco2)c2nc3ccccc3nc12 (stereo not drawn)	BCLXL inh 34
Cc1nccn1Cc1ccc(Cl)nc1	none
Cc1ccc(S(=O)(=O)N[C@@H](CCCCN)C(=O)CCl)cc1	BCLXL inh 32 (no result: Bcl-B Bim block, Bim-Bcl-XL, Bim-Bfl-1, Bcl-W Bim block, Bcl-2 Bim block)
CCCc1nnc(NC(=O)CCC(=O)N2CCC3(CC2)OCCO3)s1	BCLXL inh 54 (no result: Bcl-B Bim block, Bim-Bcl-XL, Bim-Bfl-1, Bcl-W Bim block, Bcl-2 Bim block)
Cc1ccc(/C=C2/Sc3ccc(C(=O)N4CCC5(CC4)OCCO5)cc3NC2=O)cc1	BCLXL inh 106 (no result: Bcl-B Bim block, Bim-Bcl-XL, Bim-Bfl-1, Bcl-W Bim block, Bcl-2 Bim block)
O=C1NC(=O)N(c2cccc(Cl)c2)C(=O)/C1=C\c1ccc(Sc2nc3ccccc3[nH]2)o1	BCLXL inh 91
CC1=NCCc2c1[nH]c1cc(O)ccc21	BCLXL inh active (no result: Bcl-B Bim block, Bim-Bcl-XL, Bim-Bfl-1, Bcl-W Bim block, Bcl-2 Bim block)
